Data published in PubChem BioAssay AID1159580 (chemical genetic matrix, 2015).
Where “and” joins values, the source holds several entries; their conditions need not be identical. Identical values can stand only once. Hit rate of the full screen: of about 5,500 compounds, about 2,000 (36%) were called active. Another 18% or so got no clear call; they are omitted. No stated cut-off is given here; in the data, active means normalized growth mostly below about 0.91 (no sharp cut-off); inconclusive means no clear call, values can overlap the other calls; inactive means mostly above about 0.92. The list shows a part of the results.

Test: chemical genetic growth profiling, strain panel (AID 1159580);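 further: tested at 20 µM; growth read once vehicle control cultures reached saturation at 30 °C; 1 = growth at the plate median or of vehicle wells; lower values mean less growth of the strain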
Conditions: S. cerevisiae deletion strains, growth OD

Measured: normalized growth

NC(Cc1ccc(Cl)cc1)C(=O)O (stereo not drawn)
inactive: locus YAL013W, strain DEP1, active compounds read low 1 | locus YAL021C, strain ccr4, active compounds read low 0.989 | locus YAL026C, strain drs2, active compounds read low 1.01 | locus YAL030W, strain snc1, active compounds read low 0.993 | locus YAL040C, strain CLN3, active compounds read low 1 | locus YBL061C, strain skt5, active compounds read low 0.999 | locus YBR009C, strain hhf1, active compounds read low 0.993 | locus YBR021W, strain FUR4, active compounds read low 1.01 | locus YBR023C, strain chs3, active compounds read low 0.991 | locus YBR171W, strain sec66, active compounds read low 1.01 | locus YBR229C, strain ROT2, active compounds read low 0.96 | locus YBR231C, strain swc5, active compounds read low 0.997 | locus YBR279W, strain paf1, active compounds read low 0.988 | locus YCL011C, strain gbp2, active compounds read low 1 | locus YCL016C, strain dcc1, active compounds read low 0.989 | locus YCL029C, strain bik1, active compounds read low 0.994 | locus YCL061C, strain MRC1, active compounds read low 1.01 | locus YCL069W, strain vba3, active compounds read low 1 | locus YCR088W, strain abp1, active compounds read low 0.999 | locus YDL005C, strain med2, active compounds read low 0.989 | locus YDL035C, strain GPR1, active compounds read low 0.999 | locus YDL040C, strain nat1, active compounds read low 0.996 | locus YDL074C, strain BRE1, active compounds read low 0.997 | locus YDL101C, strain DUN1, active compounds read low 0.983 | locus YDL134C, strain PPH21, active compounds read low 0.952 | locus YDL185W, strain tfp1, active compounds read low 0.986 | locus YDL192W, strain arf1, active compounds read low 1 | locus YDR001C, strain nth1, active compounds read low 1.01 | locus YDR069C, strain doa4, active compounds read low 0.988 | locus YDR101C, strain arx1, active compounds read low 1.01 | locus YDR137W, strain rgp1, active compounds read low 0.998 | locus YDR150W, strain NUM1, active compounds read low 0.974 | locus YDR159W, strain sac3, active compounds read low 0.976 | locus YDR162C, strain NBP2, active compounds read low 1.01 | locus YDR195W, strain ref2 0.971 | locus YDR297W, strain sur2, active compounds read low 0.992 | locus YDR318W, strain mcm21, active compounds read low 0.987 | locus YDR334W, strain swr1, active compounds read low 1.02 | locus YDR335W, strain msn5, active compounds read low 1 | locus YDR388W, active compounds read low 0.996 | locus YDR392W, strain spt3, active compounds read low 0.936 | locus YDR502C, strain sam2, active compounds read low 1 | locus YEL003W, strain gim4, active compounds read low 1 | locus YEL037C, strain rad23, active compounds read low 1.02 | locus YEL061C, strain CIN8 (second series), active compounds read low 1.01 | locus YEL061C, strain CIN8, active compounds read low 0.99 | locus YER015W, strain faa2, active compounds read low 1 | locus YER016W, strain bim1, active compounds read low 0.992 | locus YER110C, active compounds read low 0.982 | locus YER111C, strain swi4, active compounds read low 1.01 | locus YER155C, strain BEM2 (second series), active compounds read low 0.975 | locus YER155C, strain BEM2, active compounds read low 1.01 | locus YER167W, strain BCK2, active compounds read low 0.999 | locus YFR010W, strain ubp6, active compounds read low 1.03 | locus YGL078C, strain dbp3, active compounds read low 0.988 | locus YGL086W, strain mad1, active compounds read low 1.01 | locus YGL167C, strain pmr1, active compounds read low 0.997 | locus YGL173C, strain kem1, active compounds read low 1 | locus YGL227W, strain vid30, active compounds read low 0.999 | locus YGL240W, strain doc1, active compounds read low 0.972 | locus YGL248W, strain PDE1, active compounds read low 0.987 | locus YGL253W, strain hxk2, active compounds read low 1.01 | locus YGR078C, strain PAC10, active compounds read low 0.991 and 1 | locus YGR135W, strain pre9, active compounds read low 1 | locus YGR229C, strain SMI1, active compounds read low 0.993 | locus YGR252W, strain gcn5, active compounds read low 0.989 | locus YHR013C, strain ard1, active compounds read low 0.994 | locus YHR027C, strain rpn1, active compounds read low 0.992 | locus YHR030C, strain SLT2, active compounds read low 0.986 and 0.959 | locus YHR079C, strain IRE1 (second series), active compounds read low 0.991 | locus YHR079C, strain IRE1, active compounds read low 0.986 | locus YHR094C, strain hxt1, active compounds read low 0.994 | locus YHR129C, strain ARP1, active compounds read low 0.985 | locus YHR142W, strain chs7, active compounds read low 1.03 | locus YHR200W, strain rpn10, active compounds read low 1 | locus YIL066C, strain RNR3, active compounds read low 0.982 | locus YIL073C, strain SPO22, active compounds read low 1.02 | locus YIL125W, strain kgd1, active compounds read low 0.998 | locus YIR030C, strain dcg1, active compounds read low 1 | locus YJL092W, strain hpr5, active compounds read low 1.01 | locus YJL095W, strain BCK1 (second series), active compounds read low 0.99 | locus YJL095W, strain BCK1, active compounds read low 1.02 and 0.993 | locus YJL115W, strain asf1, active compounds read low 0.994 | locus YJL129C, strain trk1, active compounds read low 1.02 | locus YJL134W, strain LCB3, active compounds read low 0.99 | locus YJL154C, strain vps35, active compounds read low 1.01 | locus YJL164C, strain tpk1, active compounds read low 0.992 | locus YJL166W, strain qcr8, active compounds read low 0.991 | locus YJL168C, strain set2, active compounds read low 0.994 | locus YJL187C, strain SWE1 (second series), active compounds read low 0.975 | locus YJL187C, strain SWE1, active compounds read low 0.993 | locus YJR043C, strain POL32, active compounds read low 1.01 | locus YJR066W, strain TOR1, active compounds read low 0.902
